Compound activity from PubChem BioAssay.
The list is not random: actives were taken first. Their share in the collection is about 6.9%.
HP1b chromo inh – blocks HP1-beta chromodomain binding to methylated histone tails; Potency, µM (titrated, usually from 114 µM), for inactives: at the top dose activity change, negative = inhibition, most hits filed as inhibitors; 390,000 tested, 0.56% active; AlphaScreen HP1-beta / biotin-H3K9me3 peptide binding; AID 540317; P83916; note: nearly all actives have a fitted effect of over 70% in size
Target sequence (P83916 whole entry, looked up): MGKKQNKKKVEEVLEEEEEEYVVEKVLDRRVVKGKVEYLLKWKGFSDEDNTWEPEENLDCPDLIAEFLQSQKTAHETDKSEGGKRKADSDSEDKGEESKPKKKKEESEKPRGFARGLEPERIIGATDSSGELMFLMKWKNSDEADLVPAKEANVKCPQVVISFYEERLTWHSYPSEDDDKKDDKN
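HP1-beta protein (50 nM final) preincubated 30 min at room temperature with biotinylated H3(1-18)K9me3 peptide (50 nM) in PBS pH 7.4, 0.01% Tween-20, then compound added for 30 min. AlphaScreen streptavidin donor/nickel chelate acceptor beads (10 ug/mL final), 30 min dark, luminescence read.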
VDR inhibitor – blocks the human vitamin D receptor; AID 504847; VDR-SRC2-3 peptide fluorescence polarization, 2 h; P11473; Potency, µM, without a hit: max response, negative = inhibition, most hits filed as inhibitors; 400,000 tested, 0.93% active; note: % is set by controls: 0 for no effect and ±100 for the full control effect
Target sequence (P11473 whole entry, looked up): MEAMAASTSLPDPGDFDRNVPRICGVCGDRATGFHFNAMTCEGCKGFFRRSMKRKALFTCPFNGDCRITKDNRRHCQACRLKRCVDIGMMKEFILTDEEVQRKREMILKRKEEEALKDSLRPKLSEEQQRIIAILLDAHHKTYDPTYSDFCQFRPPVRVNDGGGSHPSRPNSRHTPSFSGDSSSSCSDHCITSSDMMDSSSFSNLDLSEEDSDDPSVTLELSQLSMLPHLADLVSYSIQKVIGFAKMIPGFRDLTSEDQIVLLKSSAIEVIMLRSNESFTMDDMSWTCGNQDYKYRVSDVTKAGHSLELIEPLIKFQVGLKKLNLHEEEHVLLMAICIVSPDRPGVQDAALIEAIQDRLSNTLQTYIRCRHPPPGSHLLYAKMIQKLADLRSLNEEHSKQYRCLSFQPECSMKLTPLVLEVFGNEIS
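Signal is fluorescence polarization, reporting how far test compounds block the interaction of VDR with the SRC2-3 coregulator peptide after a 2 h room-temperature incubation.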
BAZ2B inh – inhibitors of human BAZ2B bromodomain. Q9UIF8. AlphaScreen BAZ2B-H3K14Ac peptide displacement. Potency, µM (doses to about 114 µM), for inactives: top-dose activity change, negative = inhibition, usual class: inhibitors. 360,000 tested, 4.4% active. AID 504333; note: % is set by controls: 0 for no effect and ±100 for the full control effect; nearly all actives have a fitted effect of over 60% in size
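Multi-concentration screen (max 110 uM) measuring displacement of acetylated histone H3 peptide from BAZ2B by AlphaScreen, using 50 nM protein, 50 nM peptide and 10 ug/mL streptavidin donor plus Ni-chelate acceptor beads.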
PLK1 PBD inh – inhibitors of human PLK1 polo-box domain binding; P53350; Plk1 PBD binding of FITC phosphopeptide, fluorescence polarization; Potency, µM, without a hit: max response, negative = inhibition, hits mostly inhibitors; 360,000 tested, 2.8% active; AID 720504; note: series mostly up to about 57 µM; % is set by controls: 0 for no effect and ±100 for the full control effect; nearly all actives have a fitted effect of over 65% in size
JMJD2A Tudor inh – blocks the human JMJD2A Tudor domain; O75164; AlphaScreen JMJD2A-Tudor / H3K4me3 peptide binding; Potency, µM (highest dose often 114 µM), inactives show top-dose activity change, negative = inhibition, hits mostly inhibitors; 390,000 tested, 4.4% active; AID 504339; note: % is set by controls: 0 for no effect and ±100 for the full control effect; nearly all actives have a fitted effect of over 50% in size
L3MBTL1 inh – L3MBTL1 (human) inhibition; Q9Y468; AlphaScreen L3MBTL1–H3K9me1 peptide binding; Potency, µM (highest dose often 57.1 µM), inactives show at the top dose activity, negative = inhibition, usual class: inhibitors; 230,000 tested, 0.66% active; AID 485360; note: % is set by controls: 0 for no effect and ±100 for the full control effect; nearly all actives have a fitted effect of over 60% in size
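Read-out is AlphaScreen signal from streptavidin donor and nickel chelate acceptor beads (10 ug/mL final each) bridging L3MBTL1 (50 nM) and biotinylated K9-monomethylated H3(1-15) peptide (75 nM), after 30 min compound exposure at room temperature.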
Active calls of the source: *; [ ] = dose if it differs, or a comment. Calls come from the whole dose curve; as a rule, active = well fitted curve in the direction sought with a large enough effect; inconclusive = small, poorly fitted or top-dose-only effect, or another doubt; inactive = no such curve, though single readings can be large; an effect the other way counts as inactive or inconclusive. Potency is the fitted concentration of half-maximal effect.

Screening C(=C\c1nc(-c2ccccc2)oc1Nc1ccc2ccccc2c1)/c1ccccc1 returned VDR inhibitor 0.2%.
For CC(C)c1ccc(CN(C)CC(O)c2ccccc2)cc1 (stereo not drawn) the results were HP1b chromo inh 15.3%, VDR inhibitor -2.4%, BAZ2B inh 89.1µM*, PLK1 PBD inh -5.2% and JMJD2A Tudor inh -17.0%.
`CCOc1ccc(Nc2cc(=O)oc3ccccc23)cc1` gave HP1b chromo inh 18.8%, VDR inhibitor -1.4%, BAZ2B inh 70.8µM*, PLK1 PBD inh -1.9%, JMJD2A Tudor inh -15.3% and L3MBTL1 inh -3.3%.
`COc1ccc(-c2nnc(SCC(=O)Nc3cc(OC)ccc3OC)nc2-c2ccc(OC)cc2)cc1` gave HP1b chromo inh 4.5%, VDR inhibitor -7.3%, BAZ2B inh 7.94µM* and JMJD2A Tudor inh inconclusive.
For CCN(c1ccccc1)c1nc(C#N)nc(N(CC)c2ccccc2)n1 the results were HP1b chromo inh 45.1%[57 µM], VDR inhibitor inconclusive, BAZ2B inh 8.4%, PLK1 PBD inh 21.2µM* and JMJD2A Tudor inh 29.2%[57.1 µM].
Cc1c(-c2csc(N)n2)cnn1C was read as HP1b chromo inh 11.5%, VDR inhibitor -16.7%, BAZ2B inh -18.1%, PLK1 PBD inh inconclusive, JMJD2A Tudor inh -1.0% and L3MBTL1 inh 3.5%.
Screening O=C(CN1C(=O)NC2(CCc3ccccc3C2)C1=O)Nc1ccc(F)cc1 (stereo not drawn) returned HP1b chromo inh 7.8%, VDR inhibitor -8.4%, BAZ2B inh 1.3%, PLK1 PBD inh -9.8%, JMJD2A Tudor inh -17.9% and L3MBTL1 inh -4.1%.
Screening S=c1nc(-c2cc(Cl)ccc2Cl)[nH][nH]1 returned HP1b chromo inh inconclusive, VDR inhibitor inconclusive, BAZ2B inh -22.6%, PLK1 PBD inh 15µM*, JMJD2A Tudor inh 5.01µM* and L3MBTL1 inh 16.0%.
For O=C(C(=NNc1ccccc1)c1ccccc1)c1ccccc1 the results were HP1b chromo inh inconclusive, VDR inhibitor 11.7%, PLK1 PBD inh 0.5% and JMJD2A Tudor inh inconclusive.
`O=C(Oc1ccc(Cl)c2cccnc12)N1CCCCC1` gave HP1b chromo inh 19.1%, VDR inhibitor 0.5%, BAZ2B inh -2.8%, PLK1 PBD inh -6.5%, JMJD2A Tudor inh -15.7% and L3MBTL1 inh 9.0%.
CSc1ccc(S(=O)(=O)NCCCn2ccnc2)cc1 was read as HP1b chromo inh 19.8%, VDR inhibitor -9.6%, BAZ2B inh -22.5%, PLK1 PBD inh -1.7%, JMJD2A Tudor inh -23.4% and L3MBTL1 inh 2.3%.
Screening Cc1nn2cc(-c3ncc(C(F)(F)F)cc3Cl)cnc2c1Br returned HP1b chromo inh -2.8%, VDR inhibitor -11.8%, BAZ2B inh 4.8%, PLK1 PBD inh 23.8µM* and JMJD2A Tudor inh -2.3%[11.4 µM].
CCOc1ccc(NC(=O)NCCCN2CCN(c3ccc(OC)cc3)CC2)cc1 was read as HP1b chromo inh -3.5%, VDR inhibitor -15.3%, BAZ2B inh -37.1% and JMJD2A Tudor inh inconclusive.
For O=C(c1ccc(F)cc1)N1CCC(c2nc(-c3ccc(S(=O)(=O)N4CCCC4)cc3)no2)CC1 the results were HP1b chromo inh 26.9%, VDR inhibitor 8.4%, BAZ2B inh -5.8% and JMJD2A Tudor inh -8.5%.
Screening Cc1cc(Br)ccc1SCC(=O)OCC(=O)NC1CC1 returned HP1b chromo inh 29.6%, VDR inhibitor -18.1%, BAZ2B inh 79.4µM*, PLK1 PBD inh -12.3%, JMJD2A Tudor inh -22.4% and L3MBTL1 inh 16.3%.
Screening CC(C)C(=O)N1CCN(C2=NS(=O)(=O)c3ccccc32)CC1 returned HP1b chromo inh -21.5%, VDR inhibitor -1.1%, BAZ2B inh -1.3%, PLK1 PBD inh 6.7µM*, JMJD2A Tudor inh -10.7%[11.4 µM] and L3MBTL1 inh -17.1%[11.4 µM].
COc1cccc(C(c2nnnn2Cc2ccc(F)cc2)N2CCC(C(N)=O)CC2)c1OC (stereo not drawn) was read as HP1b chromo inh 17.3%, VDR inhibitor -3.5%, BAZ2B inh inconclusive, PLK1 PBD inh -12.5% and JMJD2A Tudor inh inconclusive.
Cc1nn(-c2ccc(Cl)cc2)c2[nH]c(CCl)cc(=O)c12 was read as HP1b chromo inh 8.7%, VDR inhibitor 2.4%, BAZ2B inh -30.8%, PLK1 PBD inh -11.4% and JMJD2A Tudor inh 79.4µM*.
Screening OCCN1CCN(CC(O)COC(c2ccc(F)cc2)c2ccc(F)cc2)CC1 (stereo not drawn) returned HP1b chromo inh inconclusive, VDR inhibitor -9.8%, BAZ2B inh 39.8µM*, PLK1 PBD inh -10.4% and JMJD2A Tudor inh 7.08µM*.
For CC(=O)Nc1ccc(S(=O)(=O)Oc2cccc(/C=N/N=C3/NC(=O)C(CC(=O)O)S3)c2)cc1 (stereo not drawn) the results were HP1b chromo inh 28.7%, VDR inhibitor -16.0%, BAZ2B inh 56.2µM*, PLK1 PBD inh inconclusive, JMJD2A Tudor inh -23.4% and L3MBTL1 inh -19.7%.
Cc1ccc2oc3c(c(=O)c2c1)C(c1ccccc1F)N(CCCN1CCOCC1)C3=O (stereo not drawn) was read as HP1b chromo inh 11.6%, VDR inhibitor 1.4%, BAZ2B inh -13.1% and JMJD2A Tudor inh -12.7%.
Screening CCOc1ccc(N(CC)C(=O)c2cc3c(s2)-c2ccccc2OC3)cc1 returned HP1b chromo inh 24.3%, VDR inhibitor -14.2%, BAZ2B inh -3.6% and JMJD2A Tudor inh -5.8%.
Screening COc1ccc(CCN2CC(C(=O)NCCc3ccc(F)cc3)CCC2=O)cc1 (stereo not drawn) returned HP1b chromo inh 27.2%, VDR inhibitor -9.5%, BAZ2B inh -3.9%, PLK1 PBD inh -13.5% and JMJD2A Tudor inh -13.8%.
O=S(=O)(c1ccccc1)N1N=C(c2ccc(Br)cc2)CC1c1ccco1 (stereo not drawn) was read as HP1b chromo inh -1.0%, VDR inhibitor inconclusive, BAZ2B inh -17.1%, PLK1 PBD inh 2.99µM* and JMJD2A Tudor inh 15.8µM*.
Screening COc1ccc(-c2nc3ccccc3s2)cc1O returned HP1b chromo inh -17.6%, VDR inhibitor -3.3%, BAZ2B inh 4.4%, PLK1 PBD inh 23.8µM*, JMJD2A Tudor inh -13.7%[11.4 µM] and L3MBTL1 inh 15.2%[11.4 µM].
For O=C(Oc1ccc2c(c1)OCO2)C12CC3CC(CC(C3)C1)C2 the results were HP1b chromo inh 65.5%, VDR inhibitor -12.6%, BAZ2B inh 19.5%, PLK1 PBD inh 0.6%, JMJD2A Tudor inh 29.7% and L3MBTL1 inh -9.8%.
Screening CCCN(C(=O)Cc1nc(N)n[nH]1)C1(C(=O)Nc2c(C)cccc2C)CCCCC1 returned HP1b chromo inh 42.8%, VDR inhibitor 6.5%, BAZ2B inh 79.4µM*, PLK1 PBD inh 0.5%, JMJD2A Tudor inh -35.1% and L3MBTL1 inh 1.3%[11.4 µM].
Screening COc1cccc(C(=O)NCC(c2ccc(N(C)C)cc2)N2CCc3ccccc32)c1OC (stereo not drawn) returned HP1b chromo inh inconclusive, VDR inhibitor 11.7%, BAZ2B inh 14.1µM* and JMJD2A Tudor inh 10µM*.
